AmpC inh no detg – qHTS Inhibitors of AmpC Beta-Lactamase (assay without detergent). P00811. AmpC nitrocefin hydrolysis, absorbance 480 nm, 0.0001% Triton. Potency, µM (titrated, usually from 57.1 µM), for inactives: top-dose activity change, negative = inhibition, actives largely listed as inhibitors. 0.52% of 330,000 active;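 also: plate controls were no compound for no effect and no enzyme for full effect; nearly all actives have a fitted effect of over 20% in size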
Target sequence (P00811 whole entry, looked up): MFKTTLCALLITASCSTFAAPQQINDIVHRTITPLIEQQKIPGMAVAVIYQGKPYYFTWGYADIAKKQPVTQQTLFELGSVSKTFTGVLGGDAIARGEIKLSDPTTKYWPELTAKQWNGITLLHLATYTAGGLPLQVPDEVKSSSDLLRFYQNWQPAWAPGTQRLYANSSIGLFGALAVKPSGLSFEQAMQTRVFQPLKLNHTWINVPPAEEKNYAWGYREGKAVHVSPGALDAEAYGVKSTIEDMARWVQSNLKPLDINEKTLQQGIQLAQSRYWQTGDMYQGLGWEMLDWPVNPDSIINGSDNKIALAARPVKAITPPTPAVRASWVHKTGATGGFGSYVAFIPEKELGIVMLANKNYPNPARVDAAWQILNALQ
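20 mM phosphate pH 7.0 + 0.01% (detergent screen) or 0.0001% Triton X-100; 5.3 nM AmpC reagent; cpd preinc 15 min RT; nitrocefin (800 uM stock) to start; A480 q20 s × 4 min; Activity was normalised to no-enzyme and no-compound control wells.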
HCV inh – qHTS Assay for Inhibitors of Hepatitis C Virus (HCV) | Huh7.5.1 HCVcc-Cre infection, luciferase reporter, 44 h | AID 651820, 2012 | 3.4% of 340,000 active | Potency, µM (top dose mostly 41.8 µM), for the others: top-dose activity change, negative = inhibition, actives largely listed as inhibitors
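Antiviral activity was scored by luciferase reporter output from cells infected with HCVcc-Cre (~0.5 moi) in presence of compound, 44 h infection period, cells seeded 1,000/well 4 h prior.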
Pf growth 96h – Primary qHTS for delayed death inhibitors of the malarial parasite plastid, 96 hour incubation. P. falciparum luciferase reporter growth, 96 h. Potency, µM (titrated, usually from 28.7 µM), inactives show at the top dose activity change, negative = inhibition, most hits filed as inhibitors. 6.9% of 320,000 active. AID 504834, 2011
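P. falciparum expressing integrated firefly luciferase grown in erythrocytes (2% hematocrit, 0.05% parasitemia final) with compounds for 96 hours at 37 C, 5% CO2. Growth inhibition read as loss of luminescence after adding luciferase detection reagent.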
AmpC inh detg – qHTS Inhibitors of AmpC Beta-Lactamase (assay with detergent) | P00811 | AmpC hydrolysis of nitrocefin, absorbance 480 nm, 0.01% Triton | Potency, µM (doses to about 114 µM), inactives show at the highest dose activity change, negative = inhibition, hits mostly inhibitors | 0.041% of 370,000 active;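 also: 0% = no-compound wells and -100% = no-enzyme wells; nearly all actives have a fitted effect of over 25% in size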
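AmpC (5.3 nM in the dispensed reagent) in 20 mM phosphate pH 7.0 with 0.01% (detergent screen) or 0.0001% Triton X-100 was preincubated with compounds for 15 min at room temperature. Nitrocefin was then added from an 800 uM solution, and hydrolysis was followed at 480 nm.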
AMA1 RON2 block – qHTS for Inhibitors of AMA1-RON; Towards Development of Antimalarial Drug Lead: Primary Screen | AlphaScreen AMA1-biotinylated RON2 peptide binding | Potency, µM (top dose mostly 58.2 µM), without a hit: at the highest dose activity change, negative = inhibition, hits mostly inhibitors | Plasmodium falciparum AMA1 (3D7) - RON2 peptide interaction | 0.2% of 360,000 active | AID 720542, 2013;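 also: 0% = vehicle wells and -100% = peptide control; nearly all actives have a fitted effect of over 45% in size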
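AMA1 (3D7) with his tag at 25 nM final met compounds first, then biotinylated RON2 peptide at 25 nM; detection used donor plus acceptor beads, 10 µg/mL apiece, read by AlphaScreen after 30 min at room temperature.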
Pf growth 48h – Primary qHTS for delayed death inhibitors of the malarial parasite plastid, 48 hour incubation; P. falciparum luciferase growth in erythrocytes, 48 h; Potency, µM (series often up to 28.7 µM), without a hit: at the highest dose activity change, negative = inhibition, most hits filed as inhibitors; 5.9% of 310,000 active; AID 504832, 2011
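Compounds are pin-transferred into medium, infected erythrocytes (2% hematocrit, 0.1% parasitemia final) are added, and plates sit one parasite generation at 37 C in 5% CO2. Detection reagent is then added and luminescence measured.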
Active calls of the source: *; ? = inconclusive; · = no result shown. In the library only some 11% were active in any assay of this set; here they are far more common. Calls follow the shape of the dose curve; as a rule, active = well fitted curve in the direction sought with a large enough effect; inconclusive = small, poorly fitted or top-dose-only effect, or another doubt; inactive = no such curve, though single readings can be large; an effect the other way counts as inactive or inconclusive. Unless noted, % is scaled to controls: 0 for no effect and ±100 for the full control effect; potency is read from the fitted curve at half-maximal effect.

SMILES	AmpC inh no detg	HCV inh	Pf growth 96h	AmpC inh detg	AMA1 RON2 block	Pf growth 48h
COc1ccccc1OCC(=O)Nc1ccc(S(=O)(=O)N2CCCCCC2)cc1	-47%	1.6µM*	?	5%	-1%	0%
CCOc1ccccc1NC(=O)Cn1c(=O)n(CCCC(=O)NCCc2ccc(C)cc2)c(=O)c2ccccc21	·	·	·	18%	·	·
CCn1cc(/C=C(\NC(=O)c2ccc(OC)cc2)C(=O)NCCCn2ccnc2)c2ccccc21	·	·	·	-2%	-15%	·
CCOC(=O)N1CCN(CCc2ccccc2)CC1	-4%	8%	10µM*	?	-3%	26%
Cc1ccc(CN2CCN(C3CCN(C(=O)c4ccccc4)CC3)C(=O)C2=O)cc1	·	·	·	1%	·	·
CN1CCN(C(=O)C(=O)Nc2c3c(nn2-c2ccc(F)cc2)CSC3)CC1	·	·	·	5%	·	·
COc1cc2c(C#N)c(N3CCc4ccccc4C3)nc(N)c2c(N)n1	-23%	?	?	?	?	8.3µM*
CC(C)(C)c1cc(NCc2ccccn2)n2ncc(-c3ccccc3)c2n1	-4%	13µM*	?	3%	82%	?
O=C1c2ccccc2C(=O)N1Cc1cccnc1	-6%	19%	173%	-1%	-11%	20%
NCCCNc1nc(N)c([N+](=O)[O-])c(NC2CCCCC2)n1	11%	13µM*	?	-8%	3%	2.3µM*
CC(C)(C)C(=O)[C@H]1[C@H](c2ccccc2)[C@@]2(N=C(c3ccccc3)OC2=O)C2c3ccccc3C=NN21 (stereo partly specified)	-52%	-1%	?	?	-3%	?
Cc1ccc[n+](C(C)C(=O)Nc2ccc(C)c([N+](=O)[O-])c2)c1 (stereo unspecified)	-9%	?	12µM*	?	0%	?
CNC(=O)N(O)C1N(c2ccccc2)C(=S)SC1(C)C (stereo unspecified)	-10%	33%	2.1µM*	-10%	-8%	0%
C=CCC1(CC=C)CCCN1C(=O)CC1C(=O)NCCN1Cc1cc(OC)cc(OC)c1 (stereo unspecified)	149%	4%	?	3%	23%	15µM*
COc1cc(OC)cc(-c2c(-c3cccs3)c3cc(-c4ccc(SC)cc4)ccc3n2C)c1	78%	0%	2.1µM*	8%	0%	-79%
O=C(Nc1ccccc1C(=O)N1CCCCC1)c1cccs1	0%	-4%	6.6µM*	-7%	-9%	17%
CN(C)S(=O)(=O)c1ccc(C(=O)Oc2cc(=O)[nH]c3ccccc23)cc1	-5%	8%	8.3µM*	-16%	-13%	12%
O=C(Cc1ccc(Cl)cc1)Nc1cccc(S(=O)(=O)N2CCCCC2)c1	-32%	?	?	-1%	11%	?
O=C(COC(=O)c1cc(S(=O)(=O)N2CCOCC2)cs1)c1ccccc1	-1%	15%	9.3µM*	0%	-2%	19%
COc1ccc(N(C)S(=O)(=O)c2c(C)[nH]c(=O)[nH]c2=O)c(OC)c1	-16%	12%	6.6µM*	-8%	-12%	0%
COCCCNC(=O)/C(C#N)=C/c1c(N2CCN(c3ccccc3)CC2)nc2c(C)cccn2c1=O	121%	-23%	10µM*	2%	-18%	13µM*
CCn1c(=O)c2cc(C(=O)N(C)CC(OC)OC)sc2c2ccccc21	41%	11µM*	56%	1%	0%	?
O=C(Nc1cccc2cccnc12)c1ccc(F)cc1	·	·	·	13%	·	·
CCC(=O)N1CCc2cc(Br)cc(S(=O)(=O)CCC(=O)N3CCN(c4cccc(C(F)(F)F)c4)CC3)c21	·	·	·	-6%	·	·
CCOC(=O)c1cc2c(ccn2C)n1CC(=O)N1CCC(Cc2ccccc2)CC1	48%	?	?	?	?	10µM*
SMILES	AmpC inh no detg	HCV inh	Pf growth 96h	AmpC inh detg	AMA1 RON2 block	Pf growth 48h
CC(C)=CCc1c2c(c3occ(-c4ccc(O)cc4)c(=O)c3c1O)C=CC(C)(C)O2	16µM*	?	?	-1%	0%	?
Cc1nc2sccn2c(=O)c1S(=O)(=O)Nc1ccc(N2CCOCC2)c(Cl)c1	-5%	-19%	?	-9%	1%	16%
COc1ccc(OC)c(C2CC(=O)Oc3c2c(=O)n(C)c2ccccc32)c1 (stereo unspecified)	·	·	·	-4%	·	·
Cc1ccc2cc(CN(CCCO)S(=O)(=O)c3cccc4nsnc34)c(=O)[nH]c2c1	26%	11%	4.1µM*	-1%	2%	·
COc1ccc(O)c(/C=N/NC(=O)c2ccc(OCc3cccc(Br)c3)cc2)c1	-27%	2.8µM*	11%	-3%	8%	1.7µM*
COc1cc(OC)cc(C(=O)Nc2cccc(-c3cn4ccsc4n3)c2)c1	·	·	·	-9%	·	·
